# According to ChEMBL document CHEMBL4513216, “Probing the Open Global Health Chemical Diversity Library for Multistage-Active Starting Points for Next-Generation Antimalarials” (ACS Infect Dis, 2020):
# About 8,600 (12%) of roughly 69,000 compounds showed an effect of 50% or more. The sample holds strong results, similar compounds and a random draw of the others, so the mix is not that of the screen.
# System: Plasmodium berghei
# Test: Screen against P. berghei liver stage (PbLuc), transformed with Luciferase, at 10uM
# Type: functional, HepG2
# Details: tested at 10 uM
row,Structure (SMILES),INHIBITION
1,Cc1cncnc1C1CCN(CCO)CC1,-20.6%
2,Cc1cc(C(F)(F)F)c2c(C3CCCN(C(=O)C4CC4)C3)noc2n1 (centres undefined),26.8%
3,COc1ccccc1OC(C)CNC(=O)c1cnc[nH]1 (centres undefined),-15.5%
4,CC(C)c1noc(CN(Cc2ccc(F)cc2)C2CC2)n1,82.4%
5,CC(C)c1nc(C2CCCN(C(=O)CCCn3ccnc3)C2)no1 (centres undefined),-19.4%
6,CN(C)c1ncc(C2Nc3ccccc3C3=NCCCN32)cn1 (centres undefined),9.93%
7,CN1CCCC2(CCN(Cc3cncn3C3CCCCC3)C2)C1=O (centres undefined),62.1%
8,CC(CN1CCOCC1)NC(=O)c1cc(Cl)c2c(c1)OCO2 (centres undefined),29.8%
9,OC1(CNCCN2CCc3ccccc32)CNCCOC1 (centres undefined),36.1%
10,CSc1ccc(C(=O)N2CCOCC2c2c(C)nn(C)c2C)o1 (centres undefined),23.4%
11,COC[C@@]12CCO[C@@H]1CCN(Cc1ccccc1OC)C2,51.2%
12,O=C(CN1CC(c2nc(C3CC3)no2)C1)NCC1CCCO1 (centres undefined),48%
13,O=C(c1cc2c(s1)CCC2)N1CCN(c2cnccn2)CC1,-8.66%
14,CC(NC(=O)NCc1ccc(Cl)s1)c1ccccn1 (centres undefined),17.7%
15,CO[C@H]1CCN(c2ncc(F)cn2)[C@@H]2CN(Cc3ccco3)C[C@H]12,49.1%
16,Cc1ccccc1C1CCN(CCn2cc(-c3nccs3)nn2)C1 (centres undefined),4.15%
17,OCc1cccc(OCc2ccon2)c1,36.8%
18,CC(C)CC(=O)N(C)CC(=O)Nc1ccc(Br)cn1,29.7%
19,CN(C)c1ncc(CN2CCOC(C(=O)Nc3ccccc3)C2)cn1 (centres undefined),23.9%
20,Cc1cc(C2CCCN(C(=O)COc3cc(C)on3)C2)n[nH]1 (centres undefined),-23.8%
21,OCC1CCCN(Cc2c(C3CCCC3)[nH]c3ncccc23)C1 (centres undefined),69.3%
22,COC(=O)c1ccc(N2CCN(C(=O)c3ccco3)C(C)C2)cc1 (centres undefined),-34%
23,O=C(Nc1ccnc(OC2CCOC2)c1)c1ccccc1Cl (centres undefined),65.3%
24,CCc1nc(NCCCn2cccn2)c2c(n1)c(C)nn2C,10.3%
25,COC1CC2(CCN(Cc3nccn3C)CC2)C1,-43.1%
26,Cc1noc(COCC(=O)Nc2ccc(Br)c(C)n2)n1,10.7%

row,Structure (SMILES),INHIBITION
1,CC(CC1CC1)NCCCN1CCCN(C)CC1 (centres undefined),-7.94%
2,CSCCC(=O)N[C@H]1CC[C@H](Nc2nccc(-c3ccncc3)n2)C1,0.923%
3,O=C(c1ccncc1)N1CCCn2c(CN3CCCC3)nnc2C1,35.7%
4,COC(=O)c1ccoc1COC(=O)CCc1ccc(OC)c(OC)c1,-1.58%
5,Cc1ccc(CN[C@@H]2CO[C@H](CNS(=O)(=O)c3ccccc3)[C@H]2O)cc1,27.5%
6,O=C(NCCCN1CCOCC1)C(OC1CCCC1)c1ccccc1 (centres undefined),-12.1%
7,N#Cc1cccc(N2CC3(CCN(C(=O)c4cccnc4)C3)CC2=O)c1 (centres undefined),19.9%
8,Cn1cc(NC(=O)CNC(=O)N2CCN(c3ccc(F)cc3)CC2)cn1,9.55%
9,FC(F)(F)c1nc(NC2CCCC2)c2ccccc2n1,88.4%
10,O=C1COc2cc(C(=O)NS(=O)(=O)c3ccccc3F)ccc2N1,50.4%
11,Cc1nn(C)c2ncnc(N(C)CC3CCN(CC(C)C)C3)c12 (centres undefined),36.3%
12,Cc1ccccc1C1CCN(C(=O)CCNC(=O)C(C)(C)C)C1 (centres undefined),-66.4%
13,CCc1nncn1CCNC(=O)N1CCCC(Cc2nccn2C)C1 (centres undefined),17.6%
14,CN(Cc1cccs1)S(=O)(=O)c1ccc(C(F)(F)F)nc1,35.1%
15,CN(C)c1ccc(CC2CCN(c3cnccn3)C2)nn1 (centres undefined),0.696%
16,CN1CCC(c2nc3ccc(-c4cccc(F)c4)cn3n2)CC1,33.5%
17,CC(C)(C(=O)O)S(=O)(=O)c1ccc(Br)cc1,4.82%
18,CNC(=O)c1nc(COc2ccc3c(c2)OCO3)no1,53.7%
19,COc1ccccc1CC(=O)N1CCC(NCc2ccncc2)CC1,22.275%
20,O=C(c1cccs1)N1CCN(Cc2cc(=O)c3ccccc3[nH]2)CC1,15.4%
21,O=C1CC(c2ccc(C(=O)O)cc2)c2cnn(Cc3ccco3)c2N1 (centres undefined),-8.04%
22,O=C(c1ccnnc1)N1C[C@@H](OCc2cccnc2)[C@H]2OCCC[C@H]21,37.1%
23,COc1cccc2cc(CNCc3ccnc(N(C)C)c3)oc12,-4.94%
24,Cc1nc(C)n(CC2CCCN(CC(=O)N3CCCC3)C2)n1 (centres undefined),7.67%
25,Cc1ccc(CN2C[C@@H](c3ccccc3)[C@@]3(CCNC3=O)C2)o1,-2.46%
26,O=C(Nc1nc2c(s1)CN(S(=O)(=O)C1CC1)CC2)c1ccc(Cl)s1,73.3%

row,Structure (SMILES),INHIBITION
1,O=C(CCn1cccn1)NCCOc1ccc2c(c1)OCO2,-13.9%
2,CCc1nccn1C1CCCN(C(=O)c2cnn3ccc(C)nc23)C1 (centres undefined),24.6%
3,c1ccc(Cn2cc3c(n2)C(CNCc2ccco2)OCC3)nc1 (centres undefined),-4.86%
4,CCOC(=O)N1CCC(n2cc3[nH]cccc-3c2=O)CC1,9.63%
5,COCc1nc(C(=O)N2CCCC(n3cccn3)C2)cs1 (centres undefined),17.8%
6,CC(=O)c1cccc(NC(=O)NCCCc2nc(C(C)C)no2)c1,-34.8%
7,O=S(=O)(NC[C@]12COC[C@H]1CN(c1ncc(F)cn1)C2)C1CC1,-15.6%
8,CCOC(=O)[C@@H]1CN2CCNC[C@@H]2[C@H]1c1ccccc1,46.4%
9,Cc1cnn(CC2CCCN2c2ncnc3sccc23)c1 (centres undefined),56.1%
10,Cc1ncccc1C(=O)NCc1ccccc1CN(C)Cc1ccco1,67.3%
11,CC(=O)NCC1CCC2(CCN(c3nccc(C4CCCC4)n3)CC2)O1 (centres undefined),42.1%
12,Cc1nc(C(=O)N2C[C@@H]3CN(S(C)(=O)=O)CCO[C@@H]3C2)cs1,58.5%
13,CCn1cnnc1CNC(=O)NCC(C(C)C)N1CCC(C)CC1 (centres undefined),37.1%
14,Cc1cc(C(=O)N2CCCC2)ccc1NCC(=O)N1CCCCC1C (centres undefined),37.3%
15,O=C([C@H]1CCCO1)N1CC[C@H](O)[C@@H]1Cc1ccncc1,33.2%
16,N#Cc1cccc(N2CCC(CO)(CCCc3ccccc3)CC2)n1,22%
17,Cc1cnn(CC2CCCCN2C(=O)CCCc2nc(C)no2)c1 (centres undefined),11.3%
18,COc1cccc(CN2CCC3(CC2)CCN(C(=O)[C@@H]2CCCO2)C3)c1,-47.9%
19,C[C@@H]1CN(C(=O)NC2CC2)C[C@]12CCN(c1ccsc1)C2=O,17.1%
20,CC(C)COCCC(=O)NCc1cn2cc(Br)ccc2n1,55.1%
21,O=C(NCCc1cnccn1)C1(N2CCCCC2)Cc2ccccc2C1,43.7%
22,COc1ccc(CC(=O)N2CC[C@@H](OC)[C@@H]2Cc2cccnc2)cc1,38.5%
23,Cc1nccn1CCC1CCCCN1Cc1ccc(N(C)C)nc1 (centres undefined),-38.9%
24,CC1(c2ccc(Br)cc2)CC(=O)N(CCC#N)C1=O (centres undefined),-12.2%
25,N#Cc1c(CN2CCCCC2Cn2cncn2)cn2ccccc12 (centres undefined),19.3%
26,COc1cn(-c2ccccc2)nc1C(=O)NCCN1CCCC(C)C1 (centres undefined),22.3%

row,Structure (SMILES),INHIBITION
1,COCC(=O)N[C@H](C(=O)NC(C)c1cccc(C)c1C)C(C)C (some centres undefined),28.7%
2,Cc1cc(C(=O)N(C)Cc2cccs2)nc(N2CCCCC2)n1,52.4%
3,COc1c(C2CCCN2C(=O)c2nccnc2N)c(C)nn1C (centres undefined),14.1%
4,Cc1cnc(N2C[C@@H]3[C@@H](C2)OCC(=O)N3CC2CC2)nc1,31.9%
5,Cc1cnn(CC2CCCCN2C(=O)c2ccccc2-n2cccn2)c1 (centres undefined),38.8%
6,c1ccc2nc(N3CCOC(Cn4cccn4)C3)cnc2c1 (centres undefined),-34%
7,COc1cccc(CNCc2c(C)nc3sc(C)cn23)c1OC,66.4%
8,CN(C)C(=O)[C@@]12CCO[C@@H]1CCN(Cc1ccc3c(c1)OCO3)C2,76.2%
9,O=S(=O)(CCCN1CCCC(Cn2cncn2)C1)c1ccccc1 (centres undefined),7.67%
10,CC(C)N1CCN(C(=O)c2csc3nc(-c4ccc(Cl)cc4)cn23)CC1,37.9%
11,O=S(=O)(c1cc(F)ccc1F)n1cc(Cl)cn1,48.8%
12,CN(C)C(=O)Cn1c2c(ccc1=O)CC(NCc1ccoc1)CC2 (centres undefined),8.31%
13,CNC(=O)Cc1ccc(NC(=O)NCc2ncc(C)s2)cc1,64%
14,O=C(Nc1cccnc1)C1CN(C(=O)c2ccc3c(c2)OCO3)C1,34.6%
15,CC(=O)N1CCN(C(=O)Nc2ccc(Cl)cc2)[C@H]2CS(=O)(=O)C[C@H]21,12.6%
16,Cc1nc(N2CCCC2)ncc1-c1cc(O)nc(N2CCCC2)n1,-11.1%
17,Cc1cc(C)c2c(c1)C1(CC(=O)Nc3c1cnn3C(C)C)C(=O)N2 (centres undefined),-20.5%
18,CC(C)N(Cc1ccccc1)C(=O)c1cc(C2CCCN2C)ccn1 (centres undefined),-18.9%
19,CN(Cc1ccccc1F)C(C(N)=O)c1ccccc1 (centres undefined),50.8%
20,NC(=O)C(NCc1ccc(Cl)s1)c1ccccc1 (centres undefined),-22.6%
21,CCN(C(=O)CCOC)C(c1ccc(Cl)cc1)c1ccccn1 (centres undefined),58.8%
22,COc1nsc2nc(C3CCCN3C(C)=O)ccc12 (centres undefined),26.12%
23,C=C(C)COc1ccc(C(=O)N(C)C(C)c2ccon2)cc1 (centres undefined),-1.38%
24,CCOCc1nc(N2CCCC2)sc1C(=O)NCCC(=O)OCC,2.55%
25,Cc1ccc(-c2nc(CNC3CCc4ncnn4C3)co2)cc1 (centres undefined),12.7%
26,CN1CCC(N2CCOC[C@H]2c2nc(C(C)(C)C)c[nH]2)CC1,49.5%
